TDP1 cell noCPT = qHTS for Inhibitors of human tyrosyl-DNA phosphodiesterase 1 (TDP1): qHTS in cells in absence of CPT | DT40 Tdp1-/- hTDP1 cells, no CPT, ATP luminescence, 48 h | 15% of 420,000 active | Potency, µM (doses to about 46.2 µM), for inactives: at the top dose activity change, negative = growth inhibition, most hits filed as inhibitors | AID 686978, 2013; also: potency is read from the fitted curve at half-maximal effect; % is scaled to controls: 0 for no effect and ±100 for the full control effect; nearly all actives have a fitted effect of over 55% in size
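Readout: luminescence from CellTiter-Glo after 30 min in the dark at RT. Cells: DT40 Tdp1-/- with stable hTDP1, 400/well. Exposure: compounds alone, ≥48 hr, 37 °C.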
IL-1B inflam inh = qHTS for Inhibitors of Inflammasome Signaling: IL-1-beta AlphaLISA Primary Screen; 4.7% of 360,000 active; activity change, % at 57.5 µM; THP-1 LPS/ATP IL-1B secretion, AlphaLISA, 16 h; hits give low values; in the data active = activity change below about -50%; inconclusive = mostly about -30% to -49%; also: % is scaled to controls: 0 for no effect and ±100 for the full control effect
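THP-1 cells pretreated 1 hr with compounds (up to 57.5 uM final), then stimulated with LPS (250 ng/mL final) plus ATP (1.25 mM final); secreted IL-1B measured by AlphaLISA after 16 hr, decreased signal indicating inhibition.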
MCF10A rerep = A quantitative high throughput screen for small molecules that induce DNA re-replication in MCF 10a normal breast cells; MCF 10A DNA re-replication, Hoechst nuclear intensity, 48 h; Potency, µM (highest dose often 46.1 µM), for inactives: top-dose activity, positive = re-replication, most hits filed as activators; 2.9% of 350,000 active; AID 624296, 2012; also: potency is read from the fitted curve at half-maximal effect; % of control where 0% means no effect; nearly all actives have a fitted effect of over 50% in size
DT40 TDP1 CPT = qHTS for Inhibitors of human tyrosyl-DNA phosphodiesterase 1 (TDP1): qHTS in cells in presence of CPT; AID 686979, 2013; chicken DT40 Tdp1-/-;hTDP1 cells + 20 nM CPT, ATP luminescence, 48 h; Potency, µM (series often up to 46.2 µM), for the others: at the highest dose activity change, negative = growth inhibition, most hits filed as inhibitors; 12% of 420,000 active; also: potency is read from the fitted curve at half-maximal effect; % is scaled to controls: 0 for no effect and ±100 for the full control effect; nearly all actives have a fitted effect of over 55% in size
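Cell growth measured by CellTiter-Glo luminescence after a minimum 48 h, 37 C compound exposure with 20 nM CPT in Tdp1-knockout DT40 cells stably expressing hTDP1, seeded 400/well; qHTS titration format.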
SW480 rerep = A quantitative high throughput screen for small molecules that induce DNA re-replication in SW480 colon adenocarcinoma cells. SW480 DNA re-replication, Hoechst DNA content imaging, 48 h. 1.8% of 340,000 active. Potency, µM (series often up to 46.1 µM), without a hit: at the highest dose re-replication activation, actives largely listed as activators; also: potency is read from the fitted curve at half-maximal effect; % of control where 0% means no effect; nearly all actives have a fitted effect of over 55% in size
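Readout is total intensity of Hoechst-stained nuclei, excited at 405 nm and collected at 500-530 nm. Compound treatment lasted 48 hr at 37 C in 5% CO2 before staining.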
BCR signal inh = qHTS Assay to Find Inhibitors of Chronic Active B-Cell Receptor Signaling; ABC-DLBCL IkBa-CBG/CBR reporter, luminescence ratio, 4 h; Potency, µM (doses to about 46.1 µM), without a hit: at the top dose activity change, negative = inhibition, actives largely listed as inhibitors; 0.05% of 340,000 active; AID 493014, 2011; active = well fitted inhibition curve with a large enough effect in the signal ratio, with a control signal flat, not every such curve was filed as active; inconclusive = small, poorly fitted or top-dose-only effect, or effect the other way, or a change in a side signal; the % refers to the signal ratio;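 also: potency is read from the fitted curve at half-maximal effect; plate controls were basal doxycycline-induced cells for no effect and cells given 10 µM MG132 for full effect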
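Cell line TMD8 (human ABC DLBCL), stably expressing tet-inducible CBG68-IkBa fusion and CBR; IMDM/0.5% FBS; cpd up to 46 uM; dox induction, 4 h, 37C/5% CO2; dual luminescence; green/red ratio; MG132 control.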
Active calls of the source: *; ? = inconclusive; . = no result shown; [ ] = remark or other dose. Shown are actives, neighbours in structure and some others; about 19% of the full set was active somewhere. Unless noted, calls follow the shape of the dose curve; as a rule, active = well fitted curve in the direction sought with a large enough effect; inconclusive = small, poorly fitted or top-dose-only effect, or another doubt; inactive = no such curve, though single readings can be large; an effect the other way counts as inactive or inconclusive.

SMILES | TDP1 cell noCPT | IL-1B inflam inh | MCF10A rerep | DT40 TDP1 CPT | SW480 rerep | BCR signal inh
Cc1cccc(COCC(Cc2ccccc2)N2CCN(C(=O)c3cccc(C)c3)CCC2=O)c1 (configuration not stated) | ? | -26.9 | ? | ? | ? | -7.8%
O=c1c2ccccc2nc(/C=C/c2cc(Br)ccc2O)n1CCO | 14.6µM* | -97.7* | 14.6µM* | ? | ? | .
Nc1ccc(Cl)c(S(=O)(=O)Nc2cccc(Cl)c2)c1 | 8.9% | 2.2 | 0.184µM* | -5.6% | -62.7% | -4.9%
COCCNC(=S)N/N=C(\C)c1ccccc1O | 0.082µM* | ? | 3.8% | 0.0259µM* | ? | ?
CC(=O)c1ccc(NC(=O)CCc2c(C)nc3c(c(C)nn3-c3ccc(C)cc3)c2C)cc1 | 7.31µM* | . | . | ? | . | .
Cc1ccc(NS(=O)(=O)c2ccc3c(c2)NC(=O)C(C)C(=O)N3)cc1F (configuration not stated) | ? | . | . | -29.7% | . | .
CCCCN(CCCC)Cc1cc2ccccc2c2c1COC2 | ? | 47.6 | ? | 13µM* | -1.8% | 25.4%
CCN(C(=O)COC(=O)c1cccc(S(=O)(=O)NCc2ccccc2)c1)c1ccccc1 | ? | -4.9 | 13.0% | ? | -4.3% | -1.0%
O=C(c1ccc(C(F)(F)F)cc1)N1CCC(=O)N(C(COCc2ccccc2)Cc2ccccc2)CC1 (configuration not stated) | 20.6µM* | -54.5* | ? | 20.6µM* | ? | -8.5%
C[N+]1(CC(=O)c2c3ccccc3cc3ccccc23)CCOCC1 | 10µM* | . | . | 15.8µM* | . | .
CN(CC(=O)Nc1cccc(F)c1)C(=O)c1ccccc1Cc1ccccc1 | ? | -9.6 | 7.1% | ? | -3.4% | 6.3%
COc1cc(-c2nnc(SCC(=O)c3cc(C)n(CC4CCCO4)c3C)o2)cc(OC)c1OC (configuration not stated) | ? | 45.4 | 23.4% | 20.6µM* | 10.2% | 9.9%
Cc1ccc(NC(=O)C(Cc2ccccc2)N2C(=O)C3C4CCC(C4)C3C2=O)cc1Cl (configuration not stated) | ? | -11.5 | ? | ? | ? | 4.9%
COc1cc2c(cc1OC)C(c1ccccc1OC(C)C)CC(=O)N2 (configuration not stated) | 14.6µM* | 60.1 | 8.1% | ? | 1.4% | 0.4%
CCc1ccc(S(=O)(=O)Nc2nccs2)cc1 | -11.3% | -21.4 | ? | -6.3% | -1.4% | 8.4%
CCOC(=O)N1CCc2c(sc3c2c(=O)n(Cc2ccccc2)c(=O)n3CC(=O)NCC2CCCO2)C1 (configuration not stated) | 2.2% | 0.0 | -0.3% | ? | -7.4% | 7.4%
O=C(CSc1ncnc2ccccc12)Nc1cc(S(=O)(=O)N2CCCCC2)ccc1Cl | 25.9µM* | 1.9 | 24.5% | ? | 17.3% | ?
O=C1c2cccc3cccc(c23)C(=O)N1CC1CCN(S(=O)(=O)c2ccccc2)CC1 | 1.8% | 30.7 | -1.2% | 27.6% | 1.8% | .
CCc1nn(C(CC)C(=O)NCc2ccc(OC)c(OC)c2)c(=O)c2cc3oc(C)cc3n12 (configuration not stated) | 9.2µM* | . | . | 16.4µM* | . | .
CC12CCC(C(=O)CC1=O)C2(C)C (configuration not stated) | -1.8% | 8.7 | 3.2% | -15.9% | -4.4% | .
Cc1ccc(OCC(=O)Nc2ccc(-c3nc4ncccc4o3)cc2)c(C)c1 | ? | -6.0 | ? | ? | 28.4% | ?
Cc1ccc(C2CC(=O)C=C(Nc3ccc(Cl)cc3)C2)cc1 (configuration not stated) | ? | 16.8 | ? | ? | 6.0% | ?
COc1cccc(-c2cnc3c(NC(C)=O)cc(-c4ccc(OC)c(OC)c4)cn23)c1 | 14.6µM* | ? | . | 10.3µM* | . | .
CC1(C(=O)NS(=O)(=O)c2ccc(F)cc2F)CCN1C(=O)CC1CCCCC1 (configuration not stated) | 1.9% | 8.9 | . | 5.7% | . | .
CSCSC1=C(C#N)C(c2ccc(Cl)cc2)C(C(C)=O)=C(C)N1 (configuration not stated) | . | . | . | . | . | 9.6%
SMILES | TDP1 cell noCPT | IL-1B inflam inh | MCF10A rerep | DT40 TDP1 CPT | SW480 rerep | BCR signal inh
O=C(Nc1ccc(O)c2c(=O)cc(-c3cccc(Cl)c3)oc12)c1cccc(Cl)c1 | 8.2µM* | 5.2 | 9.2% | 7.31µM* | -7.1% | -6.0%
COc1ccc(CNS(=O)(=O)c2cc3c(cc2Cl)N(C(C)=O)CCO3)cc1 | ? | . | . | -23.5% | . | .
Cc1cnn(CCC(=O)NNC(=S)Nc2cccc(Cl)c2)c1 | 1.6% | 9.8 | -0.2% | -20.7% | 6.51µM* | 1.0%
O=C(C1CC1)N1CCN(c2ccc([N+](=O)[O-])cc2)CC1 | -16.7% | -12.5 | 0.2% | -17.3% | 8.1% | .
Cc1[nH]nc(-c2cccnc2)c1N=NN(C)C | 1.46µM* | -103.7* | 1.64µM* | 0.82µM* | 2.59µM* | .
COc1ccc(-n2c(C)cc(C(=O)COC(=O)Cn3cnc4ccccc43)c2C)cc1 | 17.8µM* | 1.7 | 9.1% | 15.8µM* | 38.1% | -4.6%
CN1CCN(Cc2cccc(Oc3ccccc3)c2)CC1 | ? | -53.1* | 15.7% | -13.9% | 2.6% | 1.9%
Cc1ccc(NC(=O)CCS(=O)(=O)c2ccc3c(c2)oc(=O)n3C)c(Br)c1 | -7.0% | . | . | ? | . | .
CCCC(=O)Nc1ccc2nc(SCc3ccc(C)cc3)sc2c1 | ? | . | . | -1.8% | . | .
COc1ccc(-c2c3c(cc(C)[n+]2[O-])oc2ccc(OC)cc23)cc1 | ? | ? | 16.4µM* | 25.9µM* | 15.4% | -0.3%
CC1CCc2c(sc3ncn(CC(=O)N=Nc4c(O)[nH]c5ccccc45)c(=O)c23)C1 (configuration not stated) | -28.3% | 10.2 | ? | ? | 2.1% | -1.1%
c1cncc(C2SCCCS2)c1 | -10.5% | 36.8 | . | -10.2% | . | .

From PubChem
